KDM5B inh – KDM5B demethylase inhibition | Q9UGL1 | KDM5B demethylase, FDH-coupled NADH fluorescence (FDH is formaldehyde dehydrogenase) | Potency, µM (series often up to 57.7 µM), most hits filed as inhibitors | 220,000 tested, 2.6% active; active = well fitted inhibition curve with a large enough effect; also: 0% is about no effect; nearly all actives have a fitted effect of over 70% in size
Target sequence (Q9UGL1 whole entry, looked up): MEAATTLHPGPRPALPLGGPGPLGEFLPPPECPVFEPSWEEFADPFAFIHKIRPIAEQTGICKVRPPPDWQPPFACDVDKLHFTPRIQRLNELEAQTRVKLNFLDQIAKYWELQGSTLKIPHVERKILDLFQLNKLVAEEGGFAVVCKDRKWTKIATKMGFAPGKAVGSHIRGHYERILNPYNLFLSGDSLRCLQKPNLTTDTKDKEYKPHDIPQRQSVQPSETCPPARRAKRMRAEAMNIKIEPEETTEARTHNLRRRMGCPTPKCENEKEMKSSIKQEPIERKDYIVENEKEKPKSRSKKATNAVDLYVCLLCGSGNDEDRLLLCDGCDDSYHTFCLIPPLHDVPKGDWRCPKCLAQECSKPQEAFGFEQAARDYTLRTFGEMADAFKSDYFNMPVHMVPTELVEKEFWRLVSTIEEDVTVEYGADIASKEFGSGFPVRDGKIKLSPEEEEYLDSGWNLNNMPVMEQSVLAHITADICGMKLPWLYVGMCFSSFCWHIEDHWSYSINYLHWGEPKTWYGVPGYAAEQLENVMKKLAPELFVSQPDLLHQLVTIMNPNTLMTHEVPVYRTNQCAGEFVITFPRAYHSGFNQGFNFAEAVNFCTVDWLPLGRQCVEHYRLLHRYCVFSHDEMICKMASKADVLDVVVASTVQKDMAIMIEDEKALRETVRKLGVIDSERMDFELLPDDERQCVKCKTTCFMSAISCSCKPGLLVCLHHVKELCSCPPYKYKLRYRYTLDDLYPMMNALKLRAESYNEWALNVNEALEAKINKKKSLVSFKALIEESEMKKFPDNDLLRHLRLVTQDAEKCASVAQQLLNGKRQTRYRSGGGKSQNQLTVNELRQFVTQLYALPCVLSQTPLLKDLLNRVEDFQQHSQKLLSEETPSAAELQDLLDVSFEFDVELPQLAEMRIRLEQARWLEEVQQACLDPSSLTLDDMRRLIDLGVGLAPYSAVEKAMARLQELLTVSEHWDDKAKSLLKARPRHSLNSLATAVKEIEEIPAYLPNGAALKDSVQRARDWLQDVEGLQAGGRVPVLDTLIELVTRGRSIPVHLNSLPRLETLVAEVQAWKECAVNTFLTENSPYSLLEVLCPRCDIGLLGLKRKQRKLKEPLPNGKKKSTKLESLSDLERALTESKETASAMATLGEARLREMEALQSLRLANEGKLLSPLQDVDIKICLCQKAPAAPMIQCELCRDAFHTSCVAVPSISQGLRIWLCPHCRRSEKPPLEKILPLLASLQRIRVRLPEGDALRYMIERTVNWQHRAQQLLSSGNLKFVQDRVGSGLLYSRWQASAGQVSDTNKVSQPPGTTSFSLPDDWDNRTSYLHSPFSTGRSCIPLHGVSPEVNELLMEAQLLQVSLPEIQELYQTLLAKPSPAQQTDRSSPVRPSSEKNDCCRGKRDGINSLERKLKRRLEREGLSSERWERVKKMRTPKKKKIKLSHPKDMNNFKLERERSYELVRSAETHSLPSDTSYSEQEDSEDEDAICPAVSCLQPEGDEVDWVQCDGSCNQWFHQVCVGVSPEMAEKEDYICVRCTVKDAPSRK
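KDM5BΔAP (200 nM final) in 50 mM HEPES pH 7.5, 0.01% Tween-20 was preincubated 10 min at RT with compound over a concentration range. Substrate mix (H3K4me3 12.5 µM, α-KG 25 µM, Fe²⁺, ascorbate, NAD⁺, FDH) was added, and NADH fluorescence change over 30 min gave dose-response curves.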
Active calls of the source: *; i = inactive. The sample as a whole holds a higher share of hits than the screen did. Potency is read from the fitted curve at half-maximal effect.

SMILES	KDM5B inh
CCCc1cc(=O)[nH]c(-n2nc(C)cc2NC(=O)Cc2ccccc2)n1	i
O=C(CCCc1ccccc1)N1CCC2(CC1)CN(c1ccncn1)CC2CO (stereo not given)	i
Cc1ccc(/C=N/NS(=O)(=O)c2ccc(C)c([N+](=O)[O-])c2)s1	i
OCC1CN(Cc2ccccc2)CC12CCN(C1CCC1)CC2 (stereo not given)	i
CCN(CC)c1cc(CCC(=O)NCCN(C)C2CCCCC2)ccn1	28µM*
C=Cc1ccc(COc2ccc3c(=O)c(-c4ccccc4OC)coc3c2)cc1	i
Cc1ccc(C(=O)N2CCCC3(C2)NC(=O)N(Cc2ccccc2)C3=O)cc1 (stereo not given)	i
COCCNC(=O)Cn1nc2c(cc1=O)CCCCC2	i
COc1cccc(-c2cc3c(=O)n(CC(O)c4cccc(C#N)c4)ccn3n2)c1 (stereo not given)	22µM*
c1cc(-c2cc3c(ccn3Cc3ccncc3)c(N3CCOCC3)n2)cc(N2CCOCC2)c1	20µM*
Cc1ccc(C)c(S(=O)(=O)c2nnn3c2nc(NCc2ccc(F)cc2)c2sccc23)c1	i
COc1ccc(-c2nc(C3CC(=O)N(c4ccc(OC)c(OC)c4)C3)no2)c(C)c1 (stereo not given)	i
Cc1ccc(-c2nc(CC(=O)NC3CCN(Cc4ccccc4)CC3)cs2)cc1	i
COc1ccc(N2CC(c3noc(-c4ccc(OC)cc4OC)n3)CC2=O)cc1 (stereo not given)	i
CCOc1ccc(C2Cn3nnc(-c4nc(-c5ccccc5Br)no4)c3CO2)cc1 (stereo not given)	22µM*
COc1ccccc1CN1CCCC(c2[nH]ccc2C(N)=O)C1 (stereo not given)	i
CCOC(=O)c1ccc2ncc(C(=O)OCC)c(NCCCO)c2c1	i
CC1(C(=O)NCc2ccc(F)cc2)CN(S(C)(=O)=O)CC(=O)N1Cc1ccc2c(c1)OCO2 (stereo not given)	i
COCC(=O)N[C@H]1C[C@H]2C(=O)Nc3ccc(-c4cccs4)cc3C(=O)N2C1	35µM*
Brc1csc(CNC2CCCc3c2cnn3Cc2ccccc2)c1 (stereo not given)	i
CC(C)NC(=O)C1CCCN(c2nc3ncccc3o2)C1 (stereo not given)	20µM*
N=C(N)c1cccs1	i
COC(=O)c1ccc(Oc2coc3cc(OC)ccc3c2=O)cc1	i
CC(=O)c1ccc(N2CCN(Cc3nc(-c4cccs4)no3)CC2)c(F)c1	i
CCN1C(=O)CCN(C(=O)Cc2cccc(OC)c2)CC12CCOCC2	i
SMILES	KDM5B inh
CCn1ccc2sc(C)c(C(=O)NCCC(C)C)c2c1=O	i
O=C(O)CCC(=O)N[C@H]1CCN2C(=O)c3cc(-c4ccc(Cl)cc4)ccc3NC(=O)[C@H]12	32µM*
CCc1cccc(C)c1NC(=O)c1nn(Cc2ccccc2)c(=O)c2ccccc12	i
O=C(NCc1ccc(Cl)cc1)[C@@H]1Cc2nc[nH]c2CN1Cc1cccs1	i
Cc1cnc(C(=O)NC2C[C@H]3CC[C@@H](C2)N3C(=O)c2sccc2C)cn1 (stereo not given in full)	i
COc1ccc(O)c(C2SCc3cc(C)c(C)cc3CS2)c1	i
O=C1c2cnc(-c3cc(F)cc(F)c3)nc2OCCN1Cc1ccc(F)cc1F	i
Cc1nc(N2CCOCC2)c2c(C(=O)N3CCN(c4cccc(C(F)(F)F)c4)CC3)c(C)oc2n1	i
c1cc(-c2cc(-c3ccc4cn[nH]c4c3)cn3cncc23)ccn1	i
O=C(CCC1CCCN(S(=O)(=O)c2ccc(F)cc2)C1)NC1CC1 (stereo not given)	i
N#Cc1ccccc1COC(=O)c1ccc(COc2ccccc2)o1	i
COc1cccc(-c2nc(N3CCOCC3)cc3c2CN(CC2CC2)C3=O)c1OC	35µM*
O=C(Cc1cccc(F)c1)NCc1nnc2ccc(-c3ccc(Cl)cc3)nn12	25µM*
COCCN1C(=O)CS(=O)(=O)C12CCN(C(=O)COc1cccc(C)c1)CC2	i
O=C(Cc1ccsc1)NCc1nnc2ccc(-c3ccc(Cl)cc3)nn12	25µM*
CC(=O)c1cccc(Nc2nc3ccccc3nc2NS(=O)(=O)c2cc(C)ccc2C)c1	i
CN(C)C[C@@H]1CN(c2ncccn2)C[C@H]1NC(=O)c1nn(C)c2ccccc12	32µM*
CC(=O)N1CC2(Cc3ccccc31)CN([S+](=O)([O-])c1cccc(C(F)(F)F)c1)C2	i
COCCNC(=O)c1c(C)noc1-c1cc(OC)c(OC)c(OC)c1	28µM*
O=c1cc(-c2cccnc2)oc2c(NCCc3ccccn3)nccc12	i
Cn1ncc2c(C(=O)NCc3cccnc3)cc(-c3ccc(Cl)nc3)nc21	45µM*
Cc1nn(CC(=O)NCCOc2ccccc2)c(=O)c2ccccc12	i
CC(=O)c1ccc(NC(=O)COC(=O)COc2ccc(C3SCCCS3)cc2)cc1	i
Cc1noc(C)c1S(=O)(=O)N1CC(c2noc(C3CCCN3C)n2)C1 (stereo not given)	i
O=C(NCCO)c1nc(-c2cccc3[nH]ccc23)no1	i
SMILES	KDM5B inh
c1cncc(Nc2cc3c(cn2)CN(Cc2ccc4[nH]ccc4c2)CCN3)c1	i
COC(=O)c1cc(NC(=O)c2ccccc2OC(F)F)c(F)cc1F	i
COc1cccc(N2CCN(c3nc(C(=O)NCc4cccc(C)c4)cs3)CC2)c1	i
O=C1NCCOCCCN(C(=O)c2ccsc2)[C@H]2CCCC[C@@H]12	i
Cc1ccc(NC(=O)c2cc3n(n2)CC(c2ccc(Cl)cc2)OC3)c(Cl)c1 (stereo not given)	18µM*
Cc1ccc(S(=O)(=O)N2CCC(CCC(=O)N3CCN(C)CC3)CC2)cc1	i
CCc1ccc(C(=O)c2cnc3ccc(OC)cc3c2N2CCOCC2)cc1	i
COc1ccc(CNC(=O)c2ccc3c(c2)NC(=O)CS3)cc1	i
CCN(CC)C(=O)Cn1c(C)ccc(NS(=O)(=O)c2ccc(C)cc2)c1=O	i
O=C1CO[C@H]2CN(c3ncccn3)C[C@H]2N1Cc1ccccc1	35µM*
CC(C)c1nc2c(c(-c3ccc(Cl)cc3)n1)CCN(Cc1cccnc1)CC2	i
O=C(O)C[C@@H]1CCN(S(=O)(=O)c2ccc(F)cc2)C[C@@H]1CC1=NCCc2cc(F)ccc21	20µM*
Cc1[nH]c2nc3ccccc3n2c(=O)c1Cc1ccccc1Cl	i
COc1cccc(-c2cc(C(=O)NCc3c(C)cc(C)[nH]c3=O)c3c(c2)N(C(C)C)CCO3)c1OC	28µM*
CN(C)C[C@@H]1CN(c2ccccn2)C[C@H]1NC(=O)Cc1ccsc1	28µM*
CC(=O)N1CCNc2cc(-c3ccc(Oc4ccccc4)cc3)ncc2C1	i
O=C(NCc1cccc(Cl)c1)C(=O)Nc1cccc2[nH]ccc12	i
CNc1ccc(-c2noc([C@@H]3CCCN3C3CCC3)n2)cn1	i
COC(=O)CNC(=O)Cn1ccc2cc(Cl)ccc21	i
CC(C)(C)C1CCC2(CC1)NC(=O)N(CC(=O)N1CCN(c3ccc(F)cc3)CC1)C2=O (stereo not given)	i
C#CCNC(=O)c1sc(C(C)C)nc1C	i
COCCN(CC1CC1)C(=O)c1ccc2nc(-c3ccc(F)cc3)cn2c1	25µM*
Cc1c(NC(=O)C(C)C)cccc1-c1nc2cc(Cl)ccc2o1	i
Cc1ccccc1-c1noc(-c2ccccc2C(=O)NCC2CCCO2)n1 (stereo not given)	i
Cc1ccccc1C(=O)N1CCC2(CC1)CN(c1ncccn1)CC2CO (stereo not given)	32µM*
SMILES	KDM5B inh
COCCNC(=O)[C@@H]1C[C@H](Oc2ccccc2)CN1C(=O)CCc1c(C)nn(C)c1C	i
COc1cccc(COC(=O)c2nn(Cc3ccccc3)c(=O)c3ccccc23)c1	i
Cc1noc(C)c1-c1cc2c(cc(C)n2C)c(-c2ccccc2)n1	i
O=C(N/N=C/c1cccs1)c1ccc(NC(=O)c2ccccc2)cc1	i
CNC(=O)N1CCC(C2CCN(Cc3cc(F)c(F)c(F)c3)C2)CC1 (stereo not given)	i
Cc1ccc(C(=O)N2CCC(N3C(=O)CCC3C(=O)NCc3ccccc3)CC2)c(C)c1 (stereo not given)	i
